Experimental data as given in PubChem BioAssay AID686978 (National Center for Advancing Translational Sciences (NCATS), 2013).
Among all 420,000 compounds or so, about 64,000 (15%) were called active. Another 27% or so got no clear call; they are omitted. Calls come from the whole dose curve; as a rule, active = well fitted inhibition curve with a large enough effect; inconclusive = small, poorly fitted or top-dose-only effect; inactive = flat fitted curve, though single readings scatter. Not all results are given here.

test: qHTS for Inhibitors of human tyrosyl-DNA phosphodiesterase 1 (TDP1): qHTS in cells in absence of CPT; settings: DT40 Tdp1-/- hTDP1 cells, no CPT, ATP luminescence, 48 h; activity change, negative = growth inhibition: at 46.2 µM (top of the series); note: nearly all actives have a fitted effect of over 55% in size
Outline: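 Cells were dispensed at 400 per well, compounds added by pin tool, plates incubated ≥48 hr at 37 °C, then CellTiter-Glo added for 30 min at room temperature before luminescence reading. Line: DT40 Tdp1-/- complemented with hTDP1; camptothecin omitted.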
% is set by controls: 0 for no effect and ±100 for the full control effect; potency is the fitted concentration of half-maximal effect.

Row | Compound | activity change, negative = growth inhibition | Potency
1 | Cc1cc2oc(=O)cc(-c3ccccc3)c2c(C)c1-c1ccc(OC(F)(F)F)cc1 | – | 20.6 µM (active)
2 | O=C(Cn1[nH]c(=O)c2ccccc2c1=O)Nc1cccc(-c2nnc3n2CCCCC3)c1 | -11.3% (inactive) | –
3 | Cc1[nH]c2ccccc2c1C(=O)C(=O)N(C)c1ccccc1 | -24.6% (inactive) | –
4 | Cc1ccc(S(=O)(=O)N(C)C)cc1NC(=O)C(C)OC(=O)c1ccc2ccccc2n1 (stereo not drawn) | -0.989% (inactive) | –
5 | Cc1ccc(CNC(=O)c2c(-c3ccccc3)noc2C)cc1 | -4.56% (inactive) | –
6 | CCCn1c(SCC(=O)Nc2ccc(C)c(S(=O)(=O)N3CCOCC3)c2)n[nH]c1=O | -12.2% (inactive) | –
7 | COc1ccc(C2C(C#N)=C(N)N(c3ncn[nH]3)C3=C2C(=O)CCC3)cc1 (stereo not drawn) | -0.937% (inactive) | –
8 | O=C(Cc1ccc(Br)cc1)N1CCN(c2ccccn2)CC1 | -23.2% (inactive) | –
9 | COc1cc(NS(=O)(=O)c2ccc(NC(=S)NC(=O)c3ccc(Br)cc3)cc2)ncn1 | -27.4% (inactive) | –
10 | O=C(CN1CCN(c2ccc(F)cc2)CC1)Nc1ccccc1 | 6.29% (inactive) | –
11 | COc1ccc(OC)c(Cc2cnc3nc(N)nc(N)c3c2C)c1 | – | 0.164 µM (active)
12 | Cc1ccc(N(CCC(=O)O)S(=O)(=O)c2cccc(C(F)(F)F)c2)cc1 | 0.617% (inactive) | –
13 | COc1cccc(Nc2nnc(SCC(=O)N3CC(=O)Nc4ccccc43)s2)c1 | -29.2% (inactive) | –
14 | O=C(N/N=C/c1ccc([N+](=O)[O-])cc1)C(=O)N1CCCC1 | -23.1% (inactive) | –
15 | Cc1ccc(S(=O)(=O)/N=C(/Nc2ccccn2)c2ccc(Cl)cc2)cc1 | -13.4% (inactive) | –
16 | O=C(CSc1nnc(-c2ccco2)n1-c1ccccc1)NCCc1ccccc1 | -15.7% (inactive) | –
17 | CC1(C)NC(=O)N(CCOc2cccc(Oc3ccccc3)c2)C1=O | -8.49% (inactive) | –
18 | Nc1c(C(=O)Nc2ccc3c(c2)OCCO3)nnn1Cc1ccccc1 | -27.2% (inactive) | –
19 | CSc1nnc2c(n1)OC(c1cn(C)c3ccccc13)N(C(C)=O)c1ccccc1-2 (stereo not drawn) | -3.8% (inactive) | –
20 | COC(=O)c1sc(NC(=O)COC(=O)C2CCC2)c(C(=O)OC)c1C | -5.44% (inactive) | –
21 | O=C(NCc1ccco1)c1nc(-c2ccccc2)n(-c2ccccc2)n1 | -18.6% (inactive) | –

Row | Compound | activity change, negative = growth inhibition | Potency
22 | COc1ccc(C(=O)OC(C)C(=O)NC2CCCC2)cc1S(=O)(=O)N1CCOCC1 (stereo not drawn) | 13.3% (inactive) | –
23 | O=S(=O)(O)c1nc2ccccc2n1Cc1ccc(Cl)cc1Cl | -26.9% (inactive) | –
24 | CCCc1cc(=O)[nH]c(SCc2ccc(C#N)cc2)n1 | -8.85% (inactive) | –
25 | Cc1cc(NC(=O)CCC(=O)N(Cc2ccccc2)C(C(=O)NC2CCCC2)c2ccc(C)o2)no1 (stereo not drawn) | -28.1% (inactive) | –
26 | Cc1ccc(OCC(=O)OCc2cc(=O)n3nc(C4CC4)sc3n2)cc1C | 0.484% (inactive) | –
27 | O=C(Cc1cc(=O)[nH][nH]1)N/N=C/c1ccccc1[N+](=O)[O-] | -17.3% (inactive) | –
28 | O=C(COC(=O)c1ccccn1)Nc1cccc2ccccc12 | 0.707% (inactive) | –
29 | CCOc1ccc2ccccc2c1/C=N/NC(=O)c1c(C)cc(C)[nH]c1=O | -10.3% (inactive) | –
30 | CC(C)C[C@H](NC(=O)Nc1cccc(C(F)(F)F)c1)C(=O)O | 5.13% (inactive) | –
31 | CCc1n[nH]c(=S)n1/N=C/c1c[nH]c2ccc(Br)cc12 | – | 18.4 µM (active)
32 | CNC(=O)C1CN(C(=O)c2cccc(S(=O)(=O)N3CCc4ccccc43)c2)c2ccccc2O1 (stereo not drawn) | – | 5.8 µM (active)
33 | CSc1ccc(CNC(=O)c2ccc(NC(=O)C3=CSCCO3)cc2)cc1 | – | inactive
34 | Cn1cnc([N+](=O)[O-])c1Nc1ccccc1O | -17.2% (inactive) | –
35 | CCN(C[C@H]1N[C@@](CC)(C(=O)OC)[C@H]2C(=O)N(C)C(=O)[C@@H]12)C(=O)Nc1ccc(F)cc1 | -6.24% (inactive) | –
36 | O=C(O)C1CCCN1S(=O)(=O)c1ccc2c(c1)CCC2 (stereo not drawn) | -7.3% (inactive) | –
37 | CC1CCc2sc3nc(N4CCN(CCO)CC4)n4ncnc4c3c2C1 (stereo not drawn) | -12% (inactive) | –
38 | CCOc1ccc(OCC)c(NC(=O)CN(c2ccc(C)cc2)S(=O)(=O)c2c(C)n[nH]c2C)c1 | – | 29.1 µM (active)
39 | CC1C(O)CC2C(C(=O)O)=CO[C@@H](O[C@H]3OC(CO)C(O)C(O)C3O)C21 (stereo partly drawn) | -11.8% (inactive) | –
40 | COCCN(C(=O)CCC(=O)Nc1nccs1)C(C(=O)NC(C)(C)C)c1ccc(Cl)cc1 (stereo not drawn) | -20.2% (inactive) | –
41 | NC(=O)c1ccc(Nc2ccc3nonc3c2[N+](=O)[O-])cc1 | -0.787% (inactive) | –
42 | COc1ccccc1/C=C/C(=O)NC1CC2CCC1C2 (stereo not drawn) | -20.8% (inactive) | –

Row | Compound | activity change, negative = growth inhibition | Potency
43 | O=C(CN1CCN(C(=O)c2cccc(F)c2)CC1)Nc1ccccc1F | 14.6% (inactive) | –
44 | COc1cccc(C(=O)N2CCC(n3nccc3NC(=O)C3CCOC3)CC2)c1 (stereo not drawn) | 3.75% (inactive) | –
45 | COCCNc1nc(N)c([N+](=O)[O-])c(N2CCCCCC2)n1 | -19.5% (inactive) | –
46 | CC(=O)NC1C(Oc2ccc(C=O)cc2)OC(COC(C)=O)C(OC(C)=O)C1OC(C)=O (stereo not drawn) | 10.4% (inactive) | –
47 | O=C1c2cccc(OCC(=O)N3N=C(c4cccs4)CC3c3ccc(F)cc3)c2CCN1Cc1ccccc1 (stereo not drawn) | – | 9.2 µM (active)
48 | COc1ccccc1C(=O)Nc1ccnn1C1CCN(Cc2cnn(C)c2)CC1 | -3.57% (inactive) | –
49 | Cc1ccc(C=O)cc1Cl | -19.2% (inactive) | –
50 | COc1ccc(Br)cc1CN(C)C(=O)C1CC(=O)N(C2CCCC2)C1 (stereo not drawn) | – | 23.1 µM (active)
51 | COCc1[nH][nH]c(=O)c1C=Nc1ccc(F)cc1F | 0.924% (inactive) | –
52 | Cc1ccc(OCC(=O)NC(C)c2ccccc2)c([N+](=O)[O-])n1 (stereo not drawn) | -5.01% (inactive) | –
53 | COc1cc(OC)c(NC(=O)c2cnc(N3CCCC3)nc2C)cc1Cl | -19.9% (inactive) | –
54 | CCn1c(Cc2cccs2)nnc1SCC(=O)c1ccc(C)cc1 | – | 14.1 µM (active)
55 | O=C(COC(=O)CCc1nc2ccccc2c(=O)[nH]1)Nc1ccc(N2CCOCC2)cc1 | -20.7% (inactive) | –
56 | CC(C)c1ccc(Cn2c(COc3ccccc3)nc3ccccc32)cc1 | – | 20.6 µM (active)
57 | COc1ccc(OC)c(-n2c(-c3ccn[nH]3)n[nH]c2=S)c1 | -17.3% (inactive) | –
58 | COc1ccccc1C1SCCN1C(=O)c1ccc([N+](=O)[O-])cc1 (stereo not drawn) | 4.74% (inactive) | –
59 | COc1ccc([C@H]2CC(=O)C=C(/C=C/c3ccccc3)C2)cc1 | -10.5% (inactive) | –
60 | CCC1(CC)NC(=O)N(CC(=O)OCC(=O)NC(=O)c2ccccc2)C1=O | 2.28% (inactive) | –
61 | Cc1ccc(/C=N/NC(=S)Nc2cccc(S(=O)(=O)N(C)C)c2)o1 | – | 2.59 µM (active)
62 | COc1ccc(CCNS(=O)(=O)c2cc3c(cc2C)NC(=O)CO3)cc1OC | -7.25% (inactive) | –
63 | COc1ccc(NC(=O)CCCN2C(=O)C(c3ccccc3)Oc3cccnc32)cc1 (stereo not drawn) | 4.59% (inactive) | –
